# This excerpt belongs to a sample that is enriched for hits.
# GALC G270D up: enhancers of human galactocerebrosidase G270D mutant activity in cells | P54803 | 145M-Twi-hGALC-G270D cells (Twitcher mouse brain line with human GALC G270D), HMU-beta-Gal fluorescence, 48 h | Potency, µM (series often up to 57.5 µM), hits mostly activators | 45,000 compounds, 0.1% hits | AID 1159614; note: potency is the fitted concentration of half-maximal effect; 0% is about no effect; nearly all actives have a fitted effect of over 65% in size
# Target sequence (P54803 whole entry G286D): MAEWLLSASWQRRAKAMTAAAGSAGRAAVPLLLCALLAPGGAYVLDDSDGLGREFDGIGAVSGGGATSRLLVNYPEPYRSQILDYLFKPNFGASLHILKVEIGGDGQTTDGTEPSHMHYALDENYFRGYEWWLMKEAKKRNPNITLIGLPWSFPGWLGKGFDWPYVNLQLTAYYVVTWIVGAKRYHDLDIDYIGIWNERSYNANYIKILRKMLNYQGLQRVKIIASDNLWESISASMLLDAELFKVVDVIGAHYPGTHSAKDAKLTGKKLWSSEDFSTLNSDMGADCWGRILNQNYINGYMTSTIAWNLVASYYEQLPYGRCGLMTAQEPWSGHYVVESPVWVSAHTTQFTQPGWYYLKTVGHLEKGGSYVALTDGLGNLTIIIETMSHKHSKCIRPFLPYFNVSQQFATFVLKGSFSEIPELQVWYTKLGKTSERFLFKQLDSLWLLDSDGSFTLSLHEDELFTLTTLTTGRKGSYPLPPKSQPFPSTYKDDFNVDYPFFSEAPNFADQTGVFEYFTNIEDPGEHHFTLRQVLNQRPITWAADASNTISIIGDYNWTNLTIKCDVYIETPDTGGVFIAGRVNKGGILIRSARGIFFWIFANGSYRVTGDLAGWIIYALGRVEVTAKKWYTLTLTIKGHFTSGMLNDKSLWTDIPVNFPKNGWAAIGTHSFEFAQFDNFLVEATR
#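 Mutant human GALC (G270D), stably expressed in a Twitcher mouse brain cell line lacking endogenous GALC, is measured in live-treated cells via 6-hexadecanoylamino-4-methylumbelliferyl-β-galactoside hydrolysis (0.1 mM final, pH 5.2) with fluorescent detection.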
# FH mod: Identification of activators of human fumarate hydratase by quantitative high-throughput screening; Potency, µM (doses to about 79.9 µM), inactives show top-dose activity change, negative = inhibition, actives largely listed as inhibitors; Fumarate hydratase, mitochondrial (Homo sapiens), P07954; FH coupled MDH/diaphorase resazurin fluorescence, 15 min; 54,000 compounds, 0.22% hits; note: potency is the fitted concentration of half-maximal effect; % is set by controls: 0 for no effect and ±100 for the full control effect; the screen sought activators but most active calls are inhibition curves; nearly all actives have a fitted effect of over 45% in size
# PTAP-TSG101 blk: TSG101-PTAP interaction inhibition, HIV-1 budding; Q99816; Fluorescence polarization, FITC-PTAP peptide/Tsg101, 20 min; Potency, µM (top dose mostly 115 µM), most hits filed as inhibitors; 44,000 tested, under 10 active; AID 1347069; note: potency is the fitted concentration of half-maximal effect; 0% is about no effect
#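 qHTS FP binding, 20 min r.t.: 10 uM Tsg101 domain + 50 nM FITC-PTAP peptide, pH 7.5 HEPES buffer with TCEP and EDTA.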
# GALK inhibitor: inhibitors of human galactokinase (GALK); recombinant GALK, Kinase-Glo ATP luminescence, 1 h; Potency, µM (series often up to 57.5 µM), inactives show at the top dose activity, negative = inhibition, hits mostly inhibitors; 44,000 tested, under 10 active; AID 1347072;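 note: plate controls were full GALK reaction for no effect and reaction lacking GALK for full effect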
#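 Compounds were pinned into ATP buffer, then GALK-galactose mix was added (final 5 nM enzyme, 35 uM ATP, 100 uM galactose, pH 8.0). After 1 h at room temperature, Kinase-Glo Plus was added and luminescence read.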
# B2AR arrestin ag: ADRB2 beta-arrestin recruitment. AID 1347077. 44,000 tested, under 10 active. Potency, µM (titrated, usually from 46.1 µM), hits mostly activators. HTLA Tango cells, beta-arrestin recruitment, luciferase luminescence, 18 h;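 note: potency is the fitted concentration of half-maximal effect; 0% = DMSO and full agonism = EC100 isoproterenol or metaproterenol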
#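 Tango cells expressing recombinant beta2-AR and beta-arrestin were treated with compounds (up to 46 microM titration) in DMEM with 1% FBS for 18 hr at 37 degrees C. Beta-arrestin recruitment drove tTA-dependent luciferase, read by luminescence; curves were fitted and classed.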
# NTMT1 inhibitor: NTMT1 methyltransferase inhibition | NTMT1 MTase-Glo SAH luminescence, purified enzyme | Potency, µM (titrated, usually from 114 µM), inactives show top-dose activity change, negative = inhibition, most hits filed as inhibitors | 59,000 compounds, 2.5% hits;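 note: potency is the fitted concentration of half-maximal effect; plate controls were DMSO vehicle for no effect and no enzyme for full effect; nearly all actives have a fitted effect of over 65% in size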
# Numbers without * were called inactive; i = inactive; ? = inconclusive; . = no result shown; ! = repeats disagree; [ ] = remark or other dose. Calls come from the whole dose curve; as a rule, active = well fitted curve in the direction sought with a large enough effect; inconclusive = small, poorly fitted or top-dose-only effect, or another doubt; inactive = no such curve, though single readings can be large; an effect the other way counts as inactive or inconclusive.
SMILES,GALC G270D up,FH mod,PTAP-TSG101 blk,GALK inhibitor,B2AR arrestin ag,NTMT1 inhibitor
O=C(Nc1ccc(C(=O)N2CCCCC2)cc1)c1nsc2ccccc12,i,-18.2%,i,1.6%,i,14.1µM*
O=C(Nc1ccc(N2CCOCC2)c(C(=O)O)c1)c1ccc(Br)cc1,i,-12.0%,i,-1.9%,i,89.1µM*
NC(=O)c1cccc2cn(-c3ccc([C@@H]4CCCNC4)cc3)nc12,.,-0.1%,.,.,.,31.6µM*!
CO/N=C(/C(=O)N[C@@H]1C(=O)N2C(C(=O)O)=C(Cn3ccc(=N)n3CCO)CS[C@H]12)c1csc(N)n1,.,2.5%,.,.,.,-4.1%[57.5 µM]
NC1(c2ccc(-c3nc4ccn5c(=O)[nH]nc5c4cc3-c3ccccc3)cc2)CCC1,i,7.0%,.,.,.,50.1µM*!
Cc1ccc2nc3sc(C(=O)N4CCCCC4)cc3cc2c1,.,.,.,.,.,0.3%[57.5 µM]
Cc1ccc(-n2ncc3c(N4CCN(C)CC4)ncnc32)cc1,i,-0.4%,i,-0.2%,i,-1.3%
Cc1ccc(Sc2ccc(N3CCC(C(=O)Nc4cc(C)cc(C)c4)CC3)nn2)cc1,i,-1.0%,i,0.0%,i,13.7%
CC(=O)c1[nH]cc(CCC(=O)O)c1CC(=O)O,.,10.6%,.,.,.,10.8%[57.5 µM]
CCC(Cc1ccccc1)NC(=O)Cn1nc(C)n2c(cc3occc32)c1=O (stereo unspecified),i,-1.9%,i,0.4%,i,89.1µM*
Cn1cc(/C=C2\C(=O)Nc3cccnc32)c2ccccc21,.,.,.,.,.,44.7µM*
Cc1[nH]c(/C=C2\C(=O)Nc3ccc(F)cc32)c(C)c1C(=O)NCCN1CCCC1,.,-7.5%,.,.,.,?
Cc1cnccc1-c1nc(Nc2ccc(F)c(F)c2)c2ccccc2n1,.,.,.,.,.,-5.3%
CCC(C)CCCCC(=O)N[C@@H](CCN)C(=O)NC(C(=O)N[C@H](CCN)C(=O)N[C@@H]1CCNC(=O)C([C@@H](C)O)NC(=O)[C@@H](CCN)NC(=O)[C@@H](CCN)NC(=O)[C@@H](CC(C)C)NC(=O)[C@H](Cc2ccccc2)NC(=O)[C@H](CCN)NC1=O)[C@@H](C)O (stereo partly specified),.,6.3%[53.3 µM],.,.,.,?
CCCCCCCCCC(=O)N[C@@H](Cc1c[nH]c2ccccc12)C(=O)N[C@H](CC(N)=O)C(=O)N[C@@H](CC(=O)O)C(=O)N[C@@H]1C(=O)NCC(=O)N[C@@H](CCCN)C(=O)N[C@@H](CC(=O)O)C(=O)N[C@H](C)C(=O)N[C@@H](CC(=O)O)C(=O)NCC(=O)N[C@H](CO)C(=O)N[C@@H]([C@@H](C)CC(=O)O)C(=O)N[C@@H](CC(=O)c2ccccc2N)C(=O)O[C@@H]1C,.,3.7%[20.6 µM],.,.,.,7.1%[57.5 µM]
Cn1cc(-c2cnn3c(N)c(Br)c([C@@H]4CCCNC4)nc23)cn1,.,-0.3%,.,.,.,35.5µM*!
O=c1c2ccccc2nc2sc(Nc3ccc4c(c3)CCC4)nn12,.,.,.,.,.,-10.9%
CCOC(=O)C1CCN(C(=O)c2ccc3c(c2)sc2nc(-c4ccc(C)cc4)cn23)CC1,i,?,i,1.5%,i,1.2%
COc1ccc(N2CCN(c3nc4ccccc4n4c(C)nnc34)CC2)cc1,i,-0.2%,i,3.4%,i,79.4µM*
O=C(CNC(=O)C1CCCCC1)OC(C(=O)c1ccccc1)c1ccccc1 (stereo unspecified),.,.,.,.,.,89.1µM*
COC(=O)C(C)(N)Cc1ccc(O)cc1 (stereo unspecified),.,3.1%[53.3 µM],.,.,.,.
Cc1cc2c(C(C)C)c(O)c(O)c(C=O)c2c(O)c1-c1c(C)cc2c(C(C)C)c(O)c(O)c(C=O)c2c1O,i,28.2µM*!,.,.,.,20µM*!
CC(=O)O/N=C1\C(=O)N(Cc2cc(Cl)ccc2Cl)c2ccc(Cl)cc21,.,.,.,.,.,-17.0%
COc1ccc(C(=O)COC(=O)CCCC(=O)Nc2ccc(C(C)=O)cc2)cc1,i,-11.1%,i,2.2%,i,20.0%
O=[S+]([O-])(Nc1ccc(C2CCNCC2)cc1)c1ccc(NCc2ccc(Br)cc2O)cc1,.,.,.,.,.,50.1µM*
SMILES,GALC G270D up,FH mod,PTAP-TSG101 blk,GALK inhibitor,B2AR arrestin ag,NTMT1 inhibitor
CCCCOc1cccc(C(=O)N(Cc2ccc(C)o2)c2ccccn2)c1,i,-3.4%,i,-0.3%,i,-11.4%
O=C(Nc1ncc(Cc2ccccc2)s1)c1ccc(-c2cccc([N+](=O)[O-])c2)o1,.,.,.,.,.,10.5%
Cc1ccc(-c2cc(C(=O)NCc3ccc(S(C)(=O)=O)cc3)c3ccccc3n2)cc1C,.,.,.,.,.,50.1µM*
Nc1c(C(=O)Nc2ccc(C(=O)O)cc2)sc2nc3c(cc12)CCCC3,i,-17.7%,i,?,i,25.1µM*
Cn1cc(-c2nc(N[C@@H]3CCCC[C@@H]3N)c(F)c3c2C(=O)NC3)cn1,.,.,.,.,.,12.9%[12.6 µM]
CNCc1ccc(C)c(NC(=O)c2ccc(Nc3nc(-c4ccccc4)c4ccccc4n3)cc2)c1,.,7.0%,.,.,.,35.5µM*
CN(C)CC1CCOC1(c1ccccc1)c1ccccc1 (stereo unspecified),.,2.8%[20.6 µM],.,.,.,4.5%[12.6 µM]
Cc1ccc(-c2cc(C(=O)NCc3ccc(S(N)(=O)=O)cc3)c3ccccc3n2)cc1C,.,.,.,.,.,-8.5%
CCOc1ccc(NC(=O)N2CCN(c3ccc(Cl)c(Cl)c3)CC2)cc1,i,-1.3%,i,-0.9%,i,-13.6%
CC1=CC(=O)CC(C)(CO[C@@H]2O[C@H](CO)[C@@H](O)[C@H](O)[C@H]2O)C1(O)/C=C/C(C)=C/C(=O)O (stereo partly specified),.,-1.6%[53.3 µM],.,.,.,1.5%[29.8 µM]
COc1cccc(NC(=O)CN(CCc2ccccc2)S(=O)(=O)c2ccc(Cl)cc2)c1,i,-2.8%,i,-1.8%,i,2.51µM*
Oc1ccccc1,i,-6.7%[53.3 µM],.,.,.,-14.0%[57.5 µM]
COc1cccc(NC(=O)/C(C#N)=C/c2ccc(-c3ccc(C)cc3)o2)c1,i,-7.9%,39.8µM*,2.2%,i,10.3%
COc1ccc(C2COc3cc(O)ccc3C2)c(O)c1OC (stereo unspecified),.,-2.2%,.,.,.,-2.1%[57.5 µM]
CCOc1ccc(NC(=O)CSc2nnc(CNC(=O)C34CC5CC(CC(C5)C3)C4)n2CC)cc1,i,-6.9%,i,-2.0%,i,89.1µM*
O=C(NCCc1nc2ccccc2n1CCOc1ccccc1F)C1CCCCC1,.,.,.,.,.,9.2%
CCN(CC)CCCCn1c(-c2ccccc2)nc2c(NCc3ccccc3)nc(C)nc21,.,.,.,.,.,89.1µM*
COc1ccccc1CNC(=O)CSc1ncc2c(n1)-c1ccccc1N(Cc1ccc(C)cc1)S2(=O)=O,i,0.2%,i,0.6%,i,79.4µM*
O=[N+]([O-])c1ccc(O)c2ncccc12,i,?,.,.,.,18.3%
CC(C)C(C)(C)C(C)(C)C(C)(C)S,i,0.8%,.,.,.,31.6µM*
Nc1nc(Nc2ccc3c(c2)CC[C@@H](N2CCCC2)CC3)nn1-c1cc2c(nn1)-c1ccccc1CCC2,.,.,.,.,.,35.5µM*
